Screening data as filed in PubChem.
Rows were chosen to be rich in hits. Some 0.43% of all compounds tested hit in one or more screens of this group.
GLA inh pH 4.5: inhibitors of human alpha-galactosidase A at pH 4.5 | P06280 | purified enzyme, 4-MU-alpha-Gal fluorescence, pH 4.5 | activity change, negative = inhibition, % at 105 µM | 230,000 tested, under 10 active;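 also: 0% = full activity with enzyme and -100% = basal without enzyme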
Target sequence (P06280 whole entry, looked up): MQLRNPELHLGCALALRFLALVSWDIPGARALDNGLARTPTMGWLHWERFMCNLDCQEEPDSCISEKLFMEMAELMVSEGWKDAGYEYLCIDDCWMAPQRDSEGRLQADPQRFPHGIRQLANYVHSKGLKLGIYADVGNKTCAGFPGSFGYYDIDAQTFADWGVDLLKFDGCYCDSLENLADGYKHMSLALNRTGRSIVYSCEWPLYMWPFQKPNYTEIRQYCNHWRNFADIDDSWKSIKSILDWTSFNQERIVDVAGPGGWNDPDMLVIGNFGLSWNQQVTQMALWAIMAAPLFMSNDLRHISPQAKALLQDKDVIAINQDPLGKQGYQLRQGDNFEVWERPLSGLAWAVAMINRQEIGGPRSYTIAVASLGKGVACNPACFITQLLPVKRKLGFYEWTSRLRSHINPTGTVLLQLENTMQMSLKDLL
aGlu spleen mod: inhibits or activates alpha-glucosidase in human spleen homogenate; P10253; human spleen homogenate, 4-MU-alpha-glucoside fluorescence; Potency, µM (highest dose often 79.9 µM), for the others: at the highest dose activity change, negative = inhibition, actives largely listed as inhibitors; 240,000 compounds, 0.006% hits; AID 2112;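 also: potency is read from the fitted curve at half-maximal effect; 0% = enzyme with vehicle and -100% = no enzyme basal signal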
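Human spleen homogenate (1 ug) with 4-methylumbelliferyl-alpha-D-glucopyranoside (1 mM final) in 50 mM citrate/phosphate pH 5.0, 0.01% Tween-20; 40 min at 37 C. Stopped at pH 10; 4-MU fluorescence Ex 365/Em 440 nm; AC50 by Hill fit.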
N370S GC: inhibits or activates N370S mutant glucocerebrosidase | P04062 | Potency, µM (series often up to 59.4 µM), inactives show at the top dose activity change, negative = inhibition, usual class: inhibitors | N370S GC spleen homogenate, 4MU-glucoside fluorescence | 330,000 compounds, 0.092% hits;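 also: potency is read from the fitted curve at half-maximal effect; 0% = full enzyme activity and -100% = no enzyme basal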
GLA spleen mod: inhibitors or activators of human alpha-galactosidase in spleen homogenate; human spleen homogenate, 4MU-alpha-Gal fluorescence, 40 min; 240,000 compounds, 0.008% hits; Potency, µM (top dose mostly 80 µM), for the others: top-dose activity change, negative = inhibition, most hits filed as inhibitors;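 also: potency is read from the fitted curve at half-maximal effect; 0% = enzyme with vehicle and -100% = no enzyme basal signal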
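Fluorogenic readout (Ex 365/Em 440 nm) of 4-methylumbelliferone released from 1 mM 4-MU-alpha-galactoside by spleen homogenate, 40 min at 37C, pH 5.0. Data normalized to no-enzyme and enzyme controls; Hill-equation AC50 from compound titrations.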
GAA glycogen mod: alters human alpha-glucosidase cleavage of glycogen | Potency, µM (series often up to 76.4 µM), inactives show top-dose activity change, negative = inhibition, most hits filed as inhibitors | recombinant GAA, glycogen substrate, Amplex Red glucose oxidase fluorescence | AID 2100 | P10253 | 300,000 compounds, 0.38% hits;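 also: potency is read from the fitted curve at half-maximal effect; 0% = full enzyme reaction and -100% = no-enzyme basal signal; the screen sought inhibitors and activators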
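Recombinant human enzyme (4 nM); glycogen substrate; 37 C, 40 min, pH 5.0. Readout: coupled glucose oxidase/Amplex Red fluorescence.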
GAA inh: inhibitors of human lysosomal alpha-glucosidase. Potency, µM (series often up to 76.9 µM), without a hit: top-dose activity change, negative = inhibition, hits mostly inhibitors. P10253. 200,000 compounds, 0.005% hits. AID 1466. purified human GAA, 4-MU-alpha-glucoside fluorescence;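 also: potency is read from the fitted curve at half-maximal effect; plate controls were uninhibited enzyme wells for no effect and no-enzyme background for full effect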
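Fluorescence at Ex 365/Em 440 nm from 4-methylumbelliferone reported enzyme activity after 20 min at room temperature. Reactions used 4 nM enzyme and 400 uM substrate at pH 5.0; curves fitted with the Hill equation.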
Active calls of the source: *; u = inconclusive; x = not tested or not shown; [ ] = dose if it differs, or a comment. Calls follow the shape of the dose curve; as a rule, active = well fitted curve in the direction sought with a large enough effect; inconclusive = small, poorly fitted or top-dose-only effect, or another doubt; inactive = no such curve, though single readings can be large; an effect the other way counts as inactive or inconclusive.

SMILES | GLA inh pH 4.5 | aGlu spleen mod | N370S GC | GLA spleen mod | GAA glycogen mod | GAA inh
COc1ccc(NCCNc2ccc(OC)cc2)cc1 | 5.3 | -9.2% | 5.4% | -0.3% | 7.88µM* | 0.7%
c1ccc2c(c1)Nc1ccncc1S2 | 0.1 | 2.2% | -0.9% | -11.6% | 17.6µM* | x
CC(C)(Cc1ccc(O)cc1)NC(=O)CC(=O)N=Nc1c(O)[nH]c2cc(Br)ccc12 | -1.3 | 1.5% | 11.2µM* | -4.7% | 11.6% | -0.6%
CC[C@@]1(c2ccccc2)NC(=O)NC1=O | x | 3.6% | -9.5% | 0.4% | x | x
FC(F)(F)c1ccccc1-c1nccc(NCc2cccs2)n1 | x | 6.7% | 3.16µM* | -3.8% | x | x
NS(=O)(=O)c1ccc(NNC(=O)c2ccccc2C(=O)O)cc1 | -1.1 | -12.0% | 1.9% | -0.8% | u | x
CC(=O)N1CCN(c2ccc(NCc3cccc4ccccc34)cc2)CC1 | x | x | u | x | -16.0%[15.3 µM] | x
CC(=O)OC1C=C[C@@H](OC(C)=O)C1 (stereo not given in full) | x | -4.6% | 3.6% | -6.5% | x | x
NC(=S)N/N=C1/CCSc2ccc3ccccc3c21 | -14.5 | -6.7% | u | 5.2% | 28.2µM* | -14.7%
COc1cccc(NC(=S)NNC(=O)c2c([N+](=O)[O-])c(C)nn2C)c1 | 2.2 | -1.1% | -1.9% | -1.3% | 24.9µM* | 0.7%
O=C(CSc1n[nH]c(-c2ccccc2)n1)c1ccc(O)c(O)c1 | -8.9 | -14.6% | -2.4% | 0.4% | 10µM* | -5.2%
C/C=C1\COC(C(=O)NCCN2CCOCC2)(C(F)(F)F)C=C1C=C(C)C (stereo not given) | x | -2.9% | 14.1µM* | 1.7% | x | x
COc1cc(-c2nnc(SCc3cc(=O)oc4cc(O)c(O)cc34)o2)cc(OC)c1OC | -0.5 | -21.1% | -20.9% | 8.0% | 15.8µM* | -5.6%
O=C1CCC[C@H]2OC12[C@@H](O)CCc1ccccc1 (stereo not given in full) | x | -4.8%[17.4 µM] | 3.2%[12.8 µM] | -6.7%[17.5 µM] | x | x
CCCCS(=O)(=O)N1CCc2nc(-c3ccc(OC)cc3C)c3c(c2C1)CO[C@@H](c1ccccc1)C3 | 4.9 | 4.0%[17.4 µM] | -25.8%[12.8 µM] | -0.3%[17.5 µM] | x | x
CCCCCOC(=O)CSc1ncnc2c1sc1nc(N3CCOCC3)c3c(c12)CCCC3 | x | x | x | x | 2.6%[76.3 µM] | x
C[C@H]1COc2c(N3CCN(C)CC3)c(F)cc3c(=O)c(C(=O)NCc4ccco4)cn1c23 | -15.3 | 6.8% | -0.9% | 8.5% | x | x
Fc1ccc(N=Cc2ccc[nH]2)cc1 | x | x | -12.0% | x | -17.6% | x
NC(=O)c1ccc(N2CCN(c3ccc(O)cc3)CC2)c([N+](=O)[O-])c1 | 5.1 | -3.2% | -9.3% | 0.1% | 5.01µM* | 9.8%
COc1cccc(OCc2cc(=O)n3c(-c4ccccc4)csc3n2)c1 | x | x | x | x | 5.5%[76.3 µM] | x
COc1ccc(CNc2ccnc(-c3ccccc3OC)n2)c(OC)c1 | x | -0.9% | -11.7% | 0.5% | x | x
COc1cc(C(=O)CC2(O)C(=O)N(Cc3ccccc3Cl)c3ccccc32)cc(OC)c1OC (stereo not given) | x | x | x | x | -11.2%[76.3 µM] | x
CCOc1ccc(N(CC(=O)Nc2cccc(C)c2C)S(=O)(=O)c2c(C)[nH]c(=O)[nH]c2=O)cc1 | -1.2 | -7.8% | 11.2µM* | 7.5% | 4.5% | x
CN(C)/N=C/c1c(O)ccc2ccccc12 | -1.5 | -0.3% | -6.9% | 1.4% | 14.1µM* | -0.5%
COc1cccc(Cn2c(=O)c(-c3cccs3)nc3cnc(N4CCNCC4)nc32)c1 | x | 6.3% | -25.9% | 1.6% | x | x
CC(C)[C@H](/C=C/C[Si](C)(C)C)[C@H](C)C(O)/C=C/CCCOC(=O)C(C)(C)C (stereo not given in full) | x | -7.7% | 5.1% | -15.2% | x | x
Cc1c(NCc2cc(Cl)ccc2O)c(=O)n(-c2ccccc2)n1C | 6.0 | -3.2% | 0.2% | -1.6% | 12.6µM* | 10.8%
CC(C)(C)C(=O)/C=C/Nc1ccccc1O | 4.2 | 0.2% | -12.1% | 11.1% | 14.1µM* | 2.0%
O=C(CCSc1ccc(Cl)cc1)N1CCN(c2ccc(O)cc2)CC1 | -4.3 | 7.8% | -25.8% | 13.2% | 17.8µM* | x
COc1cccc2c(SCC(=O)N/N=C/c3ccc(O)c(O)c3)cc(C)nc12 | -6.9 | 8.3% | -18.5% | 8.0% | 3.14µM* | -8.9%
